Test results as given in the supplement of paper PMC10849652.
Of roughly 7,900 targets only a part is listed; those with a hit were picked by preference. About 0.6% of all pairs of compound and target were hits. Unmarked numbers belong to inactive results.

Legend:
Assay in all cases: log2 fold change, soluble protein after heating vs DMSO (PISA); higher = thermal stabilisation; K562 cells, 10 uM, 30 min; active = over 0.2 and 3.5 SD of the protein, either way, in both replicates (recomputed)
bafetinib = compound: Cc1ccc(NC(=O)c2ccc(CN3CC[C@H](N(C)C)C3)c(C(F)(F)F)c2)cc1Nc1nccc(-c2cncnc2)n1 [bafetinib]
Outline: (§1)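 Aliquots of K562 cells (2×10^6 cells/mL) treated with 10 μM compound for 30 min were heated for 3 min over 48°C-58°C. After pooling and extraction in PBS with 0.5% NP-40 at 4°C, soluble protein from a 21,000xg, 90 min spin was quantified by TMTpro 16plex LC-MS/MS with channel sums equalised. Thermal stability is expressed against control samples, from duplicates, as a log2 fold change.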

[1] = compound: Cc1cccc(CC(=O)N2CCc3c2ccc(-c2cn(C)c4ncnc(N)c24)c3F)n1
Outline: as §1

nilotinib = compound: Cc1cn(-c2cc(NC(=O)c3ccc(C)c(Nc4nccc(-c5cccnc5)n4)c3)cc(C(F)(F)F)c2)cn1 [nilotinib]
Outline: as §1

[2] = compound: Cc1nc(Nc2n[nH]c3c2CN(C(=O)N[C@H](CN(C)C)c2ccccc2)C3(C)C)c2sccc2n1
Outline: as §1

dasatinib = compound: Cc1nc(Nc2ncc(C(=O)Nc3c(C)cccc3Cl)s2)cc(N2CCN(CCO)CC2)n1 [dasatinib]
Outline: as §1

[3] = compound: Cc1ncc(-c2ccnc(Nc3ccc(S(C)(=O)=O)cc3)n2)n1C(C)C
Outline: as §1

[4] = compound: Cn1cc(-c2ccc3c(c2)CCN3C(=O)Cc2cccc(C(F)(F)F)c2)c2c(N)ncnc21
Outline: as §1

[5] = compound: Cn1cc(-c2ccc3nnc(C(F)(F)c4ccc5ncccc5c4)n3n2)cn1
Outline: as §1

tipifarnib = compound: Cn1cncc1[C@@](N)(c1ccc(Cl)cc1)c1ccc2c(c1)c(-c1cccc(Cl)c1)cc(=O)n2C [tipifarnib]
Outline: as §1

mubritinib = compound: FC(F)(F)c1ccc(/C=C/c2nc(COc3ccc(CCCCn4ccnn4)cc3)co2)cc1 [mubritinib]
Outline: as §1

[6] = compound: NC(=O)Nc1cc(-c2cccc(F)c2)sc1C(=O)N[C@H]1CCCNC1
Outline: as §1

[7] = compound: NC(=O)c1cnc(N[C@@H]2CCCC[C@@H]2N)nc1Nc1cccc(-n2nccn2)c1
Outline: as §1

[8] = compound: NC1(c2ccc(-c3nc4ccn5c(=O)[nH]nc5c4cc3-c3ccccc3)cc2)CCC1
Outline: as §1

[9] = compound: NCC(=O)Nc1ccc(-n2nc(C(F)(F)F)cc2-c2ccc3c(ccc4ccccc43)c2)cc1
Outline: as §1

entinostat = compound: Nc1ccccc1NC(=O)c1ccc(CNC(=O)OCc2cccnc2)cc1 [entinostat]
Outline: as §1

vorinostat = compound: O=C(CCCCCCC(=O)Nc1ccccc1)NO [vorinostat]
Outline: as §1

citarinostat = compound: O=C(CCCCCCNC(=O)c1cnc(N(c2ccccc2)c2ccccc2Cl)nc1)NO [citarinostat]
Outline: as §1

silmitasertib = compound: O=C(O)c1ccc2c(c1)nc(Nc1cccc(Cl)c1)c1ccncc12 [silmitasertib]
Outline: as §1

[10] = compound: O=C1NC(=O)C(c2cnc3ccccn23)=C1c1cn2c3c(cc(F)cc13)CN(C(=O)N1CCCCC1)CC2
Outline: as §1

[11] = compound: c1cc(OCCN2CCCCC2)cc(-c2n[nH]c3ccc(-c4nnc[nH]4)cc23)c1
Outline: as §1

Sequence of UniProt Q8WWV3 (Q8WWV3 whole entry, looked up): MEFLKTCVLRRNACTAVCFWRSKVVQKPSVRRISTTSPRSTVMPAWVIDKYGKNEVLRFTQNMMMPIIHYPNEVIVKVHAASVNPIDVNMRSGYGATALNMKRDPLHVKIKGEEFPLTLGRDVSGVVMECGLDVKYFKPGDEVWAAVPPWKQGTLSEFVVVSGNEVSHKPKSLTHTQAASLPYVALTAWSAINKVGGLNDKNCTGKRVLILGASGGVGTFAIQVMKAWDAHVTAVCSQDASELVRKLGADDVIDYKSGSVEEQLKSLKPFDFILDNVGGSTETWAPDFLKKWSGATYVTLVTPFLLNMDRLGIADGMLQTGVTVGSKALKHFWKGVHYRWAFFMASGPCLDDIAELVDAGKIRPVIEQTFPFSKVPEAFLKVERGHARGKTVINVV
Sequence of UniProt P49792 (P49792 whole entry, looked up): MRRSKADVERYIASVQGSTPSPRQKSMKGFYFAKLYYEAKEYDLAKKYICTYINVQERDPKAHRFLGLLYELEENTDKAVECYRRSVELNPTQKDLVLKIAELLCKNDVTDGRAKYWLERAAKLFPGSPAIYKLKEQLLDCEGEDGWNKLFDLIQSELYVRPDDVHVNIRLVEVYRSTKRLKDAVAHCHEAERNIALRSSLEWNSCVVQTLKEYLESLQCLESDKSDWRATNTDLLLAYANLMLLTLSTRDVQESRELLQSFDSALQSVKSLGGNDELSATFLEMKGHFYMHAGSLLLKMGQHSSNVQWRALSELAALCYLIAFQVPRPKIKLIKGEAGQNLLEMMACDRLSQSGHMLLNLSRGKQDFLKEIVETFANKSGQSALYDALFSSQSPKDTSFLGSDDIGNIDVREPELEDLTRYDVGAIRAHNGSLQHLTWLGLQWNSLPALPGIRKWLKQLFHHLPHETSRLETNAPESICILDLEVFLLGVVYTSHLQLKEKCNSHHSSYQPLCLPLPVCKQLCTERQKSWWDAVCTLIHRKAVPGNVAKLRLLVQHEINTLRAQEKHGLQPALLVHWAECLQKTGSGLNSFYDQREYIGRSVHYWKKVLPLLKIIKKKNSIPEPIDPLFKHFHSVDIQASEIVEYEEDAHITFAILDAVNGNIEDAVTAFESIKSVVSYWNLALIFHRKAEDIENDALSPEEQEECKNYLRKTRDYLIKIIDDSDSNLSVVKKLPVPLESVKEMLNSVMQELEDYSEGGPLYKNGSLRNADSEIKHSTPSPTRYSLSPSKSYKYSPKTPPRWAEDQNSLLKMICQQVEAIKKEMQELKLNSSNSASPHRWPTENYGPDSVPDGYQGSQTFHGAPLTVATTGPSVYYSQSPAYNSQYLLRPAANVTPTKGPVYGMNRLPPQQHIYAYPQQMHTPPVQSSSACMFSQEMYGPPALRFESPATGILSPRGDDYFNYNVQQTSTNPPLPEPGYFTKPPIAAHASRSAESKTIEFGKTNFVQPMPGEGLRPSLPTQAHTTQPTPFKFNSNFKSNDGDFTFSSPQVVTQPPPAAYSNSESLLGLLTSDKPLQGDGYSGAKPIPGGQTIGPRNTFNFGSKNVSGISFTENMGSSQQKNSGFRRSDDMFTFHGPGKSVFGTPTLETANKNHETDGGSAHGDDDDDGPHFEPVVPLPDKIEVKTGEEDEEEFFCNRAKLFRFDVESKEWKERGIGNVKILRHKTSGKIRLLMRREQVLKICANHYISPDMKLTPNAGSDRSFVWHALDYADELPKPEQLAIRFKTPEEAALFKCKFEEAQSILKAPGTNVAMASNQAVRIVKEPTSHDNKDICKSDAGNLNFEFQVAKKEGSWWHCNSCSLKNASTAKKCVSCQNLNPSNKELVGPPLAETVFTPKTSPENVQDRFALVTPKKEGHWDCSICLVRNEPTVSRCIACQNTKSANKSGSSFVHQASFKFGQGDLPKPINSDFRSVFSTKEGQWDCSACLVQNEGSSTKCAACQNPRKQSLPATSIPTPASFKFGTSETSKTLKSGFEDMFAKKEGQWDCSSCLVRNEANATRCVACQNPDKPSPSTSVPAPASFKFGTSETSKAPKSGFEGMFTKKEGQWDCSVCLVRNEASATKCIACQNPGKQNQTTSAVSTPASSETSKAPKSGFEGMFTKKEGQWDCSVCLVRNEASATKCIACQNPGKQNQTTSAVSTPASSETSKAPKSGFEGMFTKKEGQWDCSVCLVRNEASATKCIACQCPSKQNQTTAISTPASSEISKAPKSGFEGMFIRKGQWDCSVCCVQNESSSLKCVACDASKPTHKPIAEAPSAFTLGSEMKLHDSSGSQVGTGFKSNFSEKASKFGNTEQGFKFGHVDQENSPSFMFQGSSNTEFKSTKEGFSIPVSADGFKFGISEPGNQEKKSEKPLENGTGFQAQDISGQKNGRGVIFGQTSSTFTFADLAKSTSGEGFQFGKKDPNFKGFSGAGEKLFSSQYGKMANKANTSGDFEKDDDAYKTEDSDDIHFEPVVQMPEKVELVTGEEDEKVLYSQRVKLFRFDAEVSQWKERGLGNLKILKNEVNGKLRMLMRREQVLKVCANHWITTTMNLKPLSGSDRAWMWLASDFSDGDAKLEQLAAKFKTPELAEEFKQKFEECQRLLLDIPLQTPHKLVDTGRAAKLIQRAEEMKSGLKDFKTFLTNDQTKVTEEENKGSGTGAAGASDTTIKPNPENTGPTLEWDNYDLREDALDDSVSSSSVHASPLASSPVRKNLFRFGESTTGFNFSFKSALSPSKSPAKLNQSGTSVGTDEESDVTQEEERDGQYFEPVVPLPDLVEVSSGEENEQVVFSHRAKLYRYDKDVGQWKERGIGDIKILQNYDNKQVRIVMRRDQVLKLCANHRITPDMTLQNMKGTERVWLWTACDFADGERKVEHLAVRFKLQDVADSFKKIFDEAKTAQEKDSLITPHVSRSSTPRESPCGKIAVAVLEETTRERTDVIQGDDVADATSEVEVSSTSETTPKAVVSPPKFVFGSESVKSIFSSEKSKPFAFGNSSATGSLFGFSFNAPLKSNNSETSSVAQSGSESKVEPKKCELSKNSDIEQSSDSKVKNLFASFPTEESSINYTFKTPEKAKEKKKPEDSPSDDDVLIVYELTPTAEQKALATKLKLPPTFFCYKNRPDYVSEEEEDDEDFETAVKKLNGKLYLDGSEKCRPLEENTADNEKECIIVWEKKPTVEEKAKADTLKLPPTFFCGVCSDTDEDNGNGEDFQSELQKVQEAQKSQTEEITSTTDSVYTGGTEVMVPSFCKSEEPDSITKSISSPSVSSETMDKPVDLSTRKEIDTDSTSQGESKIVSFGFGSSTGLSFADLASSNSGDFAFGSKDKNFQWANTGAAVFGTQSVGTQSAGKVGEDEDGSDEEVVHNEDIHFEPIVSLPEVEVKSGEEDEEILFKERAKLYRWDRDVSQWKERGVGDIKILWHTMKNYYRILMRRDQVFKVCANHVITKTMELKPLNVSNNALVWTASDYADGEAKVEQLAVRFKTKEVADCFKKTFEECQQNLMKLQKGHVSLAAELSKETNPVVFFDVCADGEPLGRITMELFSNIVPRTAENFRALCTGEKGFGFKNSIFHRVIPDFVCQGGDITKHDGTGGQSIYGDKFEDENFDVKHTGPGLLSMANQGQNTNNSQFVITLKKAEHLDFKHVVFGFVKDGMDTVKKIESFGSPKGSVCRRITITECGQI
Sequence of UniProt Q9NQG5 (Q9NQG5 whole entry, looked up): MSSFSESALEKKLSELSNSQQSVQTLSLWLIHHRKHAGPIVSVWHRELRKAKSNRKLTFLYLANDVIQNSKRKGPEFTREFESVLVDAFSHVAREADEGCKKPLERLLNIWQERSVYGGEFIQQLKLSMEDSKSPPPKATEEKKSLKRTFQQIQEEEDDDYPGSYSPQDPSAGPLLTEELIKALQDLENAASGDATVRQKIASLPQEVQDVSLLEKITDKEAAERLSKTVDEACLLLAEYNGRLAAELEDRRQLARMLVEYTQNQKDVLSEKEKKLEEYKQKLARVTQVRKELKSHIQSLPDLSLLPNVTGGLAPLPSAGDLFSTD
Sequence of UniProt Q9UKL0 (Q9UKL0 whole entry, looked up): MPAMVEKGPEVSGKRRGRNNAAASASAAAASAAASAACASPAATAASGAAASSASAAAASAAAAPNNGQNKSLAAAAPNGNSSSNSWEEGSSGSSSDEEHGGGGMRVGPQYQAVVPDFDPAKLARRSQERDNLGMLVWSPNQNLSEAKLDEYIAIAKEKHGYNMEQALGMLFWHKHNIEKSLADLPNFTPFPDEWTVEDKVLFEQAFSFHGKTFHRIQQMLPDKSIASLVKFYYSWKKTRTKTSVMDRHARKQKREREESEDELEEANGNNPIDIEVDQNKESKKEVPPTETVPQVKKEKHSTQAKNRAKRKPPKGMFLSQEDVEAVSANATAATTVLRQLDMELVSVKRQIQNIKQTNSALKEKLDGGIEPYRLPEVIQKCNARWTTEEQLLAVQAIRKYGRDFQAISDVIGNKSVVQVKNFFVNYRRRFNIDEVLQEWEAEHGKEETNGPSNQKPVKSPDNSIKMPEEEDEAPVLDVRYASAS
Sequence of UniProt O95470 (O95470 whole entry, looked up): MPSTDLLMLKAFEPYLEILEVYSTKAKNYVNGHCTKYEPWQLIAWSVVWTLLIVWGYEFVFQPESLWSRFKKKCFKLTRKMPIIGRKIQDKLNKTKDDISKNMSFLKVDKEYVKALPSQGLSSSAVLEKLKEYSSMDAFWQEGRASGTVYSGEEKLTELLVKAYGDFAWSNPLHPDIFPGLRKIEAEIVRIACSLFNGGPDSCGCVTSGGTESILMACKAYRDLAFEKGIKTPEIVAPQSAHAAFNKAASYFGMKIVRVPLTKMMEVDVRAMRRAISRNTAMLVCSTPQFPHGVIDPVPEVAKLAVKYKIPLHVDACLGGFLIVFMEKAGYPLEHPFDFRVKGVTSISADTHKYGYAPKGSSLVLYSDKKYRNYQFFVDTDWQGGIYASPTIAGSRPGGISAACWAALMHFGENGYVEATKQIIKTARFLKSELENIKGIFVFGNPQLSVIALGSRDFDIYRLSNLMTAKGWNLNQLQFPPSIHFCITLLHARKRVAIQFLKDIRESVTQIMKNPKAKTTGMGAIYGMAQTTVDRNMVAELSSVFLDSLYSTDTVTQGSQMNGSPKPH

Target	log2 fold change (bafetinib)	log2 fold change [1]	log2 fold change (nilotinib)	log2 fold change [2]	log2 fold change (dasatinib)	log2 fold change [3]	log2 fold change [4]	log2 fold change [5]	log2 fold change (tipifarnib)	log2 fold change (mubritinib)	log2 fold change [6]	log2 fold change [7]	log2 fold change [8]	log2 fold change [9]	log2 fold change (entinostat)	log2 fold change (vorinostat)	log2 fold change (citarinostat)	log2 fold change (silmitasertib)	log2 fold change [10]	log2 fold change [11]
SEH1L isoform 1 (UniProt Q96EE3)	-0.083	0.051	0.012	-0.081	-0.008	-0.028	0.015	-0.037	-0.11	0.031	0.007	-0.027	-0.014	-0.004	-0.04	0.022	0.064	0.076	-0.027	-0.065
RPP14 (UniProt O95059)	0.045	0	-0.014	0.019	0.063	-0.013	-0.078	-0.054	0.003	-0.084	0.063	-0.006	-0.003	0.138	-0.065	-0.033	0.051	0.06	0.027	-0.107
RPS20 isoform 2 (UniProt P60866)	0.178	-0.005	-0.006	0.223	0.05	-0.071	-0.078	-0.008	0.094	-0.059	-0.012	0.056	0.151	0.037	-0.029	0.012	-0.091	-0.006	0.072	-0.1
RDH11 (UniProt Q8TC12)	-0.119	-0.048	0.099	-0.112	-0.079	-0.03	0.015	-0.022	0.059	-0.033	-0.118	0.061	-0.049	-0.165	0.055	0.05	0.092	0.061	-0.087	-0.041
SERINC3 (UniProt Q13530)	-0.031	-0.035	0.02	0.039	-0.123	0.07	-0.014	-0.077	-0.115	0.009	-0.111	-0.027	-0.195	-0.267	-0.07	-0.044	-0.093	0.054	0.018	-0.031
RNF220 (UniProt Q5VTB9)	-0.064	0.008	0.009	-0.058	0.01	0.037	-0.034	0.239 (active)	-0.003	0.002	0.01	-0.019	-0.002	-0.06	-0.037	0.052	0.043	0.025	-0.075	-0.038
RPS12 (UniProt P25398)	0.112	0.006	0.002	0.126	0.08	-0.012	-0.013	-0.004	0.049	-0.08	0.006	0.073	0.134	0.068	-0.032	-0.002	0.009	-0.042	0.076	-0.113
RRAGC (UniProt Q9HB90)	-0.07	-0.054	-0.005	0.022	0.05	-0.021	0.001	0.05	-0.027	0.031	-0.001	-0.091	-0.265 (active)	-0.069	-0.004	-0.015	0.041	0.014	0.011	-0.027
RANBP2 (UniProt P49792)	-0.092	0.197	-0.05	0.087	-0.011	-0.043	-0.047	-0.051	-0.036	-0.073	0.063	-0.05	0.01	0.005	0.009	-0.034	-0.037	0.001	-0.049	0.019
RPS13 (UniProt P62277)	0.342	0	0.017	0.221	0.088	-0.051	-0.237	-0.089	0.204	-0.184	0.058	0.093	0.246	0.115	-0.062	0.019	-0.121	-0.022	0.091	-0.182
RPRD1B (UniProt Q9NQG5)	-0.036	0.04	-0.036	-0.072	-0.099	-0.024	-0.021	-0.035	-0.039	0.032	-0.058	-0.03	-0.087	-0.081	0.051	0.049	0.029	0.031	-0.346 (active)	-0.049
RTN4IP1 (UniProt Q8WWV3)	-0.178	-0.07	0.171	-0.194	0.189	-0.008	0.121	0.168	0.041	0.122	-0.057	-0.218	-0.085	-0.024	0.009	0.111	0.316	0.069	0.079	-0.198
RBM17 (UniProt Q96I25)	-0.056	0.042	-0.095	-0.249	-0.108	0.011	-0.067	-0.028	-0.042	-0.148	0.021	0.037	0.003	-0.07	0.08	0.092	0.056	0.036	0.027	-0.127
SKP1 (UniProt P63208)	-0.003	0.289 (active)	0.024	-0.011	0.007	0.012	0.047	-0.017	-0.06	-0.001	0.015	0.011	0.034	0.047	0.037	0.16	-0.003	0	0.008	0.01
RCOR1 (UniProt Q9UKL0)	0.011	0.021	-0.034	-0.107	-0.063	-0.062	-0.005	0.033	-0.087	0.07	0.035	-0.104	-0.03	-0.133	0.189	0.082	0.007	0.016	-0.043	-0.103
SGPL1 (UniProt O95470)	0.009	-0.013	0.024	-0.017	0.016	-0.029	-0.005	-0.071	0.151	0.034	-0.01	0.004	-0.005	0.144	0	-0.014	0.009	-0.034	0.064	-0.134
